From PubChem BioAssay (NCATS)
Results filed as inconclusive are left out. A call without a number means that no potency is given here. Values without a mark were called inactive. Activity calls are given as the source filed them. The call rests on the fitted dose curve; in most records, active means well fitted curve in the direction sought with a large enough effect; inconclusive means small, poorly fitted or top-dose-only effect, or another doubt; inactive means no such curve, though single readings can be large; an effect the other way counts as inactive or inconclusive. Where a SMILES comes first, the peptide text is derived from it. Bridges are numbered along the chain shown (N, C = ends). [ ]: non-standard residue; d: D form. hArg = N=C(N)NCCCC[C@H](N)C(=O)O; Mpa = O=C(O)CCS

Key:
[1] = qHTS of pediatric cancer cell lines to identify multiple opportunities for drug repurposing: Primary screen for Rh30 cells (AID 1347107); further: series mostly up to about 46 µM; nearly all actives have a fitted effect of over 75% in size
Method in brief: (§1)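 Cells (500-1,000/well) rested 5 h, then received compounds for 48 h; metabolically active cells were measured by CellTiter-Glo luminescence. Final concentrations spanned up to 46 µM (MIPE, 11-point) or 0.59 nM-46 µM (NPC, 8-point) in primary screens, 11-point in follow-ups.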

[2] = qHTS of pediatric cancer cell lines to identify multiple opportunities for drug repurposing: Primary screen for Rh41 cells (AID 1347108);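 further: series mostly up to about 46 µM; luminescence drop marks cytotoxic hits; nearly all actives have a fitted effect of over 70% in size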
Method in brief: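 Cells seeded at 500-1,000 cells/well in growth media, rested 5 hours at 37 degrees C, 5% CO2, then dosed; MIPE compounds at 11-point (from 0.78 nM) and NPC at 8-point (from 0.59 nM) final concentrations. Viability by CellTiter-Glo luminescence after 48 hours.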

[3] = qHTS of pediatric cancer cell lines to identify multiple opportunities for drug repurposing: Confirmatory screen for NB1643 cells (AID 1347109); further: potency means the concentration at half of the fitted maximal effect; nearly all actives have a fitted effect of over 45% in size
Method in brief: as §1

[4] = qHTS of pediatric cancer cell lines to identify multiple opportunities for drug repurposing: Confirmatory screen for SK-N-MC cells (AID 1347111); conditions: SK-N-MC cell viability;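 further: potency means the concentration at half of the fitted maximal effect; cells exposed to compound for 48 h before the readout; nearly all actives have a fitted effect of over 70% in size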
Method in brief: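 Seed 500-1,000 cells/well; rest 5 h at 37 degrees C. Pin-transfer compounds, 11-point titration. Incubate 48 h. Add CellTiter-Glo, 15 min RT, read luminescence.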

[5] = qHTS of pediatric cancer cell lines to identify multiple opportunities for drug repurposing: Confirmatory screen for LAN-5 cells (AID 1347113); further: potency means the concentration at half of the fitted maximal effect; nearly all actives have a fitted effect of over 65% in size
Method in brief: as §1

[6] = qHTS of pediatric cancer cell lines to identify multiple opportunities for drug repurposing: Confirmatory screen for DAOY cells (AID 1347114); further: nearly all actives have a fitted effect of over 65% in size
Method in brief: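 Viability measured as metabolically active cells via CellTiter-Glo luminescence following 48 hours of compound exposure, 11-point dilutions in confirmatory testing. 500-1,000 cells/well plated 5 hours before dosing; controls were DMSO and 2.3 µM bortezomib.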

Compound: O=C(CCBr)N1CCN(C(=O)CCBr)CC1
- outcome [1]: inactive
- outcome [2]: inactive

Compound: CC(=O)OCC(=O)[C@@]1(O)CC[C@H]2[C@@H]3CCC4=CC(=O)C=C[C@]4(C)[C@@]3(F)[C@@H](O)C[C@@]21C
- outcome [1]: inactive
- outcome [2]: inactive
- Potency [3]: 10.4 µM (active)
- Potency [4]: 16.5 µM (active)
- Potency [5]: 14.7 µM (active)
- outcome [6]: inactive

Compound: O=C(O)Cc1ccc(CCNS(=O)(=O)c2ccc(Cl)cc2)cc1
- outcome [1]: inactive
- outcome [2]: inactive

Compound: CC1(C)[C@@H](OC(=O)CCC(=O)O)CC[C@]2(C)[C@H]3C(=O)C=C4[C@@H]5C[C@@](C)(C(=O)O)CC[C@]5(C)CC[C@@]4(C)[C@]3(C)CC[C@@H]12
- outcome [1]: inactive
- outcome [2]: inactive

Compound: Cc1cc(C)nc(NS(=O)(=O)c2ccc(N)cc2)n1
- outcome [1]: inactive
- outcome [2]: inactive

Compound: Cc1ncc(CO)c(CN)c1O
- outcome [1]: inactive
- outcome [2]: inactive

Compound: Cc1ccc(C(C)C)c(O)c1
- outcome [1]: inactive
- outcome [2]: inactive

Compound: Cc1ccc(S(=O)(=O)NC(=O)NC2CCCCCCC2)cc1
- outcome [1]: inactive
- outcome [2]: inactive

Compound: CN1C(C)(C)CCCC1(C)C
- outcome [1]: inactive
- outcome [2]: inactive

Compound: OCc1ccc(Cl)cc1Cl
- outcome [1]: inactive
- outcome [2]: inactive

Compound: Cn1c([N+](=O)[O-])cnc1COC(N)=O
- outcome [1]: inactive
- outcome [2]: inactive

Compound: CC(=O)NCc1c(I)c(NC(C)=O)c(I)c(C(=O)O)c1I
- outcome [1]: inactive
- outcome [2]: inactive

Compound: N[C@@H](Cc1ccc(O)cc1)C(=O)O
- activity change, negative = cytotoxic [1]: 21.6% [at 9.22 µM]
- activity change, negative = cytotoxic [2]: 24.2% [at 9.22 µM]

Compound: COc1ccccc1OC(=O)Oc1ccccc1OC
- outcome [1]: inactive
- outcome [2]: inactive

Compound: O=C(O)c1ccc[n+]([O-])c1
- outcome [1]: inactive
- outcome [2]: inactive

Compound: CC1CCN(CCCC(=O)c2ccc(F)cc2)CC1
- outcome [1]: inactive
- outcome [2]: inactive

Compound: CCOc1cc(NC(C)=O)ccc1C(=O)OC
- outcome [1]: inactive
- outcome [2]: inactive

Compound: COc1ccc(O)cc1
- outcome [1]: inactive
- outcome [2]: inactive

Compound: O=C(O)c1cc(=O)c2ccccc2o1
- outcome [1]: inactive
- outcome [2]: inactive

Compound: CN1C(=O)CC(c2ccccc2)C1=O (centres undefined)
- outcome [1]: inactive
- outcome [2]: inactive

Compound: COc1ccccc1Oc1c(NS(=O)(=O)c2ccc(C(C)(C)C)cc2)nc(-c2ncccn2)nc1OCCO
- outcome [1]: inactive
- outcome [2]: inactive

Compound: CC(=O)OC[C@H]1O[C@@](COC(C)=O)(O[C@H]2O[C@H](COC(C)=O)[C@@H](OC(C)=O)[C@H](OC(C)=O)[C@H]2OC(C)=O)[C@@H](OC(C)=O)[C@@H]1OC(C)=O
- outcome [1]: inactive
- outcome [2]: inactive

Compound: COc1ccc(C(=O)NCc2ccc(OCCN(C)C)cc2)cc1OC
- outcome [1]: inactive
- outcome [2]: inactive

Compound: NC(=O)[C@@H]1CSSCCC(=O)N[C@@H](CCCCN=C(N)N)C(=O)NCC(=O)N[C@@H](CC(=O)O)C(=O)N[C@@H](Cc2c[nH]c3ccccc23)C(=O)N2CCC[C@H]2C(=O)N1 ([Mpa][hArg]GDWPC-NH2; disulfide 1-7)
- outcome [1]: inactive
- outcome [2]: inactive

Compound: CC(C)=CCC/C(C)=C/CO
- outcome [1]: inactive
- outcome [2]: inactive

Compound: COc1ccc(-c2cc(=O)c3c(O)cc(O[C@@H]4O[C@H](CO[C@@H]5O[C@@H](C)[C@H](O)[C@@H](O)[C@H]5O)[C@@H](O)[C@H](O)[C@H]4O)cc3o2)cc1O
- outcome [1]: inactive
- outcome [2]: inactive

Compound: CCOC(N)=O
- outcome [1]: inactive
- outcome [2]: inactive

Compound: Cc1ccsc1C(=CCCN1CCC[C@@H](C(=O)O)C1)c1sccc1C
- outcome [1]: inactive
- outcome [2]: inactive

Compound: CCCCCC(C)N (centres undefined)
- outcome [1]: inactive
- outcome [2]: inactive

Compound: Nc1ccc(C(=O)Oc2ccccc2)c(O)c1
- outcome [1]: inactive
- outcome [2]: inactive

Compound: CC(=O)N[C@@H](Cc1ccc(O)cc1)C(=O)O
- outcome [1]: inactive
- outcome [2]: inactive

Compound: C=CCSCC1Nc2cc(Cl)c(S(N)(=O)=O)cc2S(=O)(=O)N1 (centres undefined)
- outcome [1]: inactive
- outcome [2]: inactive

Compound: CC1(C)S[C@@H]2[C@H](N=CN3CCCCCC3)C(=O)N2[C@H]1C(=O)O
- outcome [1]: inactive
- outcome [2]: inactive

Compound: CNc1c2c(nn1C)CCCC2
- outcome [1]: inactive
- outcome [2]: inactive

Compound: COc1ccc(NS(=O)(=O)c2ccc(N)cc2)nn1
- outcome [1]: inactive
- outcome [2]: inactive
